Assay [1] is described as follows: qHTS RealTime-Glo MT Cell Viability Assay in HEK293 cells - 0 hour (AID 1224880). Note: top concentration of the series differs between compounds; nearly all actives have a fitted effect of over 45% in size. The gist of the method: (§1)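 Luminescence readout at each listed time point; HEK293, 600 cells/well, RealTime-Glo MT reagent added with cells; compounds pinned (23 nL in DMSO) after 5 h at 37 C; continuous culture at 37 C.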
(qHTS replaces the single test concentration by a dilution series.)

Assay [2] is described as follows: A CellTox Green Cytotoxicity Assay to monitor cytotoxicity in HEK293 cells - 32 hour (AID 1224881). Note: nearly all actives have a fitted effect of over 40% in size. The method, boiled down:
(§2)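 Read-out: fluorescence of a cell-impermeant cyanine dye staining DNA of dead cells, proportional to cytotoxicity. HEK293, 600 cells/well with reagent, compound (23 nL DMSO) added after 5 h; reads at 0, 8, 16, 24, 32, 40 h.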

A short description of assay [3]: A CellTox Green Cytotoxicity Assay to monitor cytotoxicity in HepG2 cells - 0 hour (AID 1224882). Note: nearly all actives have a fitted effect of over 35% in size. The method, boiled down:
(§3)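 HepG2, 600 cells/well premixed w/ CellTox Green; 5 h settle, 37 C/5% CO2; pintool cpd add (DMSO); 37 C, 40 h; fluorescence read at 0, 8, 16, 24, 32, 40 h.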

Assay [4] can be described thus: A CellTox Green Cytotoxicity Assay to monitor cytotoxicity in HepG2 cells - 32 hour (AID 1224883). Note: nearly all actives have a fitted effect of over 50% in size. The method, boiled down:
as §3

Assay [5] in a line: A CellTox Green Cytotoxicity Assay to monitor cytotoxicity in HEK293 cells - 8 hour (AID 1224884). Note: nearly all actives have a fitted effect of over 35% in size. The method, boiled down: as §2
A short description of assay [6]: qHTS RealTime-Glo MT Cell Viability Assay in HepG2 cells - 16 hour (AID 1224885). Note: nearly all actives have a fitted effect of over 50% in size. The method, boiled down:
(§4)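 Cell number in HepG2 cultures estimated from NanoLuc luminescence generated by metabolic reduction of a prosubstrate by living cells. The homogeneous, nonlytic format allowed repeated reads at 0, 8, 16, 24, 32 and 40 h of compound exposure.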

Assay [7] is described as follows: qHTS RealTime-Glo MT Cell Viability Assay in HEK293 cells - 24 hour (AID 1224886). Note: nearly all actives have a fitted effect of over 50% in size. Note: potency is the fitted concentration of half-maximal effect. The gist of the method:
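Homogeneous bioluminescent viability format in HEK293 cells (600 cells/well). Following 5 h at 37 C/5% CO2, 23 nL compound was pintooled; the signal was measured repeatedly during 40 h incubation.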

Assay [8] can be described thus: qHTS RealTime-Glo MT Cell Viability Assay in HEK293 cells - 8 hour (AID 1224887). Note: top concentration of the series differs between compounds; nearly all actives have a fitted effect of over 50% in size. The gist of the method: as §1
Assay [9] in a line: A CellTox Green Cytotoxicity Assay to monitor cytotoxicity in HEK293 cells - 16 hour (AID 1224888). Note: nearly all actives have a fitted effect of over 35% in size. The method, boiled down: as §2
A short description of assay [10]: qHTS RealTime-Glo MT Cell Viability Assay in HepG2 cells - 0 hour (AID 1224889). Note: nearly all actives have a fitted effect of over 50% in size. Note: potency is the fitted concentration of half-maximal effect. The gist of the method:
as §4

Assay [11] is described as follows: A CellTox Green Cytotoxicity Assay to monitor cytotoxicity in HepG2 cells - 8 hour (AID 1224890). Note: nearly all actives have a fitted effect of over 45% in size. The gist of the method: as §3
The nature of assay [12]: qHTS assay to identify small molecule antagonists of the estrogen receptor alpha (ER-alpha) signaling pathway using the BG1 cell line in the presence of 0.1 nM 17-beta-estradiol - cell viability counter screen (AID 1259241). Note: nearly all actives have a fitted effect of over 40% in size. The gist of the method:
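VM7Luc4E2 cells (endogenous ER-alpha, 4×ERE-luciferase), hormone-starved 5 days in charcoal-stripped FBS, were treated with compounds plus 0.1 nM 17beta-estradiol for 22 hr at 37C; viability read in same wells as CellTiter-Fluor live-cell protease fluorescence.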

Assay [13] in a line: qHTS assay to identify small molecule antagonists of the androgen receptor (AR) signaling pathway using the MDA cell line in the presence of 0.5 nM R1881 - cell viability counter screen (AID 1259242). Note: nearly all actives have a fitted effect of over 45% in size. The gist of the method: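 Live-cell protease fluorescence, CellTiter-Fluor, 30 min at 37C. Cells: MDA-kb2, 3,000/well, preincubated 5 hr. Compounds plus 0.5 nM R1881 final, 16 hr, 37C, 0% CO2.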

The nature of assay [14]: qHTS assay to identify small molecule phospholipidosis (PLD) inducers (AID 1259344; active = well fitted curve in the direction sought with a large enough effect; an effect the other way counts as inactive or inconclusive). The method, boiled down: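 Accumulated phospholipid, stained red by LipidTOX during 24 h compound treatment of HepG2 cells at 37 C, is quantified from images as pit number and intensity, normalised per cell using Hoechst-stained nuclei.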
Assay [15] can be described thus: qHTS assay to identify small molecule HDAC inhibitors - cell viability counter screen (AID 1259365). The gist of the method: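 Wild-type HCT-116 cells were seeded at 1,500 per well, incubated overnight at 37 C, then exposed to compounds in DMSO for 2hr. Viability was read by CellTiter-Glo luminescence after 30min at room temperature.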
Assay [16] is described as follows: qHTS assay to identify small molecule agonists of the sonic hedgehog signaling (Shh) pathway - cell viability counter screen (AID 1259366). Note: nearly all actives have a fitted effect of over 50% in size. The method, boiled down:
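NIH/3T3-derived 3T3 Gli1-Luc cells (stable Gli1-responsive firefly luciferase reporter) were seeded, rested 4 hr at 37 C/5% CO2, then exposed to compounds in DMSO for 24 hr; viability was read by CellTiter-Fluor fluorescence in the same wells.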

Assay [17] is described as follows: qHTS assay to identify small molecule antagonists of the sonic hedgehog signaling (Shh) pathway - cell viability counter screen (AID 1259367). Note: nearly all actives have a fitted effect of over 55% in size. The method, boiled down: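 CellTiter-Fluor signal in conditioned medium-stimulated 3T3 Gli1-Luc cells, 23 hr compound exposure, 37C.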
In assay [18] the target is Estrogen receptor (Homo sapiens) (UniProt P03372). Nature of the assay: qHTS assay to identify small molecule antagonists of the estrogen receptor alpha (ER-alpha) signaling pathway using the BG1 cell line in the presence of 0.1 nM 17-beta-estradiol (AID 1259244). Note: nearly all actives have a fitted effect of over 50% in size. The gist of the method:
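Luminescence after ONE-Glo (30 min, room temperature) measured ERE-luciferase activity in VM7Luc4E2 cells treated 22 h with compound and 0.1 nM final 17beta-estradiol as stimulator.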

Assay [19] in a line: qHTS assay to identify small molecule HDAC inhibitors (AID 1259364).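 Note: wild-type HCT-116 cells with endogenous class I/II HDAC activity; top concentration of the series differs between compounds; nearly all actives have a fitted effect of over 45% in size.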 The method, boiled down:
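HCT-116 (wild type), 1,500 cells/well, overnight; compound 2 hr 37C 5% CO2; HDAC-Glo I/II reagent 30 min RT; luminescence readout.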

Assay [20] concerns the target Androgen receptor (Homo sapiens) (UniProt P10275). Nature of the assay: qHTS assay to identify small molecule antagonists of the androgen receptor (AR) signaling pathway using the MDA cell line in the presence of 0.5 nM R1881 (AID 1259243). Note: nearly all actives have a fitted effect of over 50% in size. The method, boiled down: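 MDA-kb2, MMTV-luc (AR/GR elements); 3,000 cells/well; cpd + 0.5 nM R1881 final; 16 hr 37C, 0% CO2; ONE-Glo 30 min RT; luminescence.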

Inconclusive results are not listed. A structure can be active in one record and inactive in another. The source made the active and inactive calls. Unless noted, calls come from the whole dose curve; as a rule, active = well fitted curve in the direction sought with a large enough effect in the repeat runs; inconclusive = weak or mixed curves; inactive = no such curve, though single readings can be large; an effect the other way counts as inactive or inconclusive.

Here are results for 7 compounds from PubChem BioAssay (Tox21).

Chain of Estrogen receptor (Homo sapiens) (P03372 whole entry, looked up): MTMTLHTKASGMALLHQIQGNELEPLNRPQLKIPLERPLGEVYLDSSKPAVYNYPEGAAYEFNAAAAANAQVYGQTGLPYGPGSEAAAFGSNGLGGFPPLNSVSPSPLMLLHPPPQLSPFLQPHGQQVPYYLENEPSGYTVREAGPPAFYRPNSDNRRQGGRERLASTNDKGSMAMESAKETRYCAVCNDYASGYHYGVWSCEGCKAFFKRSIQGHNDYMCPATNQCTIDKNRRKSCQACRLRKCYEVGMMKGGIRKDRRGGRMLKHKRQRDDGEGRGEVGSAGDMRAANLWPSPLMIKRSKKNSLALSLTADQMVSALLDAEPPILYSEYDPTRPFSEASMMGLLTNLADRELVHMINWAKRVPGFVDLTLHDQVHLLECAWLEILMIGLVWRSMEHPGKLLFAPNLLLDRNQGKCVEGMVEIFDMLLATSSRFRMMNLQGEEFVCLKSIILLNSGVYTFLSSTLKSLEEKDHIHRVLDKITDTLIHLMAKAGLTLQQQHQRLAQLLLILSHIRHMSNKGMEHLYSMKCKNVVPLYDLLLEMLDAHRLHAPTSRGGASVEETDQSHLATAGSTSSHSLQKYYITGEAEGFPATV
Chain of Androgen receptor (Homo sapiens) (P10275 whole entry, looked up): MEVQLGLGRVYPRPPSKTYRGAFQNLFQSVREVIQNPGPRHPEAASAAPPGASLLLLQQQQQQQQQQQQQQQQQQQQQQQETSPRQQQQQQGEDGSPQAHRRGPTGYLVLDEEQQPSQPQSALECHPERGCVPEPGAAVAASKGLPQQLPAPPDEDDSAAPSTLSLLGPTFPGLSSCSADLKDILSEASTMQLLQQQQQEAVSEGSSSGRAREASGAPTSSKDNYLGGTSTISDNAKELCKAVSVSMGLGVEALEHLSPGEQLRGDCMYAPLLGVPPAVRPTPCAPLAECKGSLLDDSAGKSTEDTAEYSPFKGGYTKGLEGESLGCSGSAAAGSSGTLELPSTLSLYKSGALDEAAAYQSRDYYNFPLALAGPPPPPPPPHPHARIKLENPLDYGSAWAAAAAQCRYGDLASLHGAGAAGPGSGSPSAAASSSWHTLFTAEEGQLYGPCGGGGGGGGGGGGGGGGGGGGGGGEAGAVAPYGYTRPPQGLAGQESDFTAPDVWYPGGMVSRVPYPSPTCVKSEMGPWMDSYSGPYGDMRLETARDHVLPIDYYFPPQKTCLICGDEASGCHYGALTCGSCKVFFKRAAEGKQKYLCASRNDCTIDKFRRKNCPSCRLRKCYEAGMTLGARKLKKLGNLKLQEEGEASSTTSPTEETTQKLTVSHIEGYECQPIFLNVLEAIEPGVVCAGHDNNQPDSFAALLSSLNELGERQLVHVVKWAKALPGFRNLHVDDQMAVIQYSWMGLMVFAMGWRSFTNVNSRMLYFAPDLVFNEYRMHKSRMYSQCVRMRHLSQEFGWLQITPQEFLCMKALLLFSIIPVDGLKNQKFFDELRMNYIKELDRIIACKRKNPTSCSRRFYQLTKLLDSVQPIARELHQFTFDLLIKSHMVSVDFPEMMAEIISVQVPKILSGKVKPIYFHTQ

Consider `CCOP(=S)(OCC)O/N=C(\C#N)c1ccccc1`, for which the Potency entry in assay [1], in assay [2], in [3], in assay [4], in assay [5] and in assay [6] was “inactive” in each case. The Potency entry in assay [7], in [8], in [9], in assay [10], in [11] and in [12] was “inactive” in each case. For the same compound, the Potency result in [13], in [16] and in assay [17] was “inactive” throughout. For the same compound, the call in assay [14] and in assay [15] was inactive.

For `C=C(C)C(=O)OCC1CO1` (stereo not drawn), the Potency entry in [1], in assay [2], in [3], in assay [4], in assay [5] and in assay [6] was “inactive” throughout. The Potency entry in [7], in assay [8], in assay [9], in assay [10], in assay [11] and in assay [12] was “inactive” in each case. Also, the Potency entry in [13], in [18], in assay [19], in assay [16] and in assay [17] was “inactive” throughout. For the same compound, the call in assay [15] was inactive.

As to `O=C(O)CC[N+](=O)[O-]`, the Potency result in assay [1], in assay [2], in assay [3], in assay [4], in [5] and in [6] was “inactive” throughout. The Potency result in [7], in assay [8], in assay [9], in [10], in assay [11] and in [12] was “inactive” throughout. Moreover, the Potency result in assay [13], in assay [20], in assay [16] and in assay [17] was “inactive” each time. The result in assay [15] was inactive.

For `C[C@]12CCC(=O)C(O)=C1CC[C@@H]1[C@@H]2CC[C@]2(C)C(=O)CC[C@@H]12`, the Potency entry in assay [1], in assay [2], in [3], in assay [4], in assay [5] and in assay [6] was “inactive” each time. In addition, the Potency entry in [7], in assay [8], in assay [9], in assay [11], in [12] and in [13] was “inactive” in each case. For the same compound, the Potency entry in [18], in assay [19], in assay [16] and in assay [17] was “inactive” throughout. Also, the Potency in assay [10] was 21.9 µM (active) and inactive. In addition, the outcome in [15] was inactive.

Consider `CCCCCCCCCCCOC(=O)c1ccccc1C(=O)OCCCCCCCCCCC`, for which the Potency result in assay [1], in assay [2], in [3], in assay [4], in assay [5] and in assay [6] was “inactive” in each case. The Potency result in assay [7], in assay [8], in [9], in assay [10], in assay [11] and in assay [12] was “inactive” each time. For the same compound, the Potency entry in assay [13], in [18], in assay [19], in assay [16] and in assay [17] was “inactive” throughout. Besides, in assay [15], the compound was classed as inactive.

For the compound `Brc1ccc(Oc2cc(Br)c(Br)cc2Br)c(Br)c1`, the Potency result in assay [1], in [2], in assay [3], in assay [4], in [5] and in assay [6] was “inactive” each time. Besides, the Potency result in assay [8], in assay [9], in [10], in assay [11], in assay [12] and in assay [13] was “inactive” each time. Besides, the Potency entry in [18], in assay [16] and in [17] was “inactive” throughout. For the same compound, the Potency in assay [7] is 38.9 µM (active). In assay [15], the compound was classed as inactive.

On to `CNC(=O)Oc1cccc2c1OC(C)(C)O2`, for which the Potency result in assay [1], in assay [2], in assay [3], in [4], in [5] and in assay [6] was “inactive” each time. For the same compound, the Potency entry in assay [7], in assay [8], in assay [9], in assay [10], in assay [11] and in [12] was “inactive” in each case. The Potency result in [13], in assay [18], in assay [19], in assay [16] and in [17] was “inactive” each time. Further, the compound was called inactive in assay [15].
